Results reported in PubChem BioAssay AID485313 (National Center for Advancing Translational Sciences (NCATS), 2010).
Out of some 320,000 compounds screened, about 7,600 (2.4%) were called active. Entries that show only a call come without a potency. Not shown: some 3% with an inconclusive outcome. The sample holds actives, similar compounds and a random draw of the others, so the mix is not that of the screen. The call rests on the fitted dose curve; in most records, active means well fitted activation curve with a large enough effect; inconclusive means small, poorly fitted or top-dose-only effect; inactive means no such curve, though single readings can be large or run the other way.

Assay: qHTS Assay for NPC1 Promoter Activators; further: nearly all actives have a fitted effect of over 60% in size;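 on activation: reporter is driven by a mutant NPC1 promoter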
Conditions: Huh7 NPC1 promoter luciferase reporter, 24 h; series mostly up to 9.22 µM
Method in brief: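 Compounds in DMSO were transferred onto Huh7 NPC1-luciferase reporter cells pre-incubated 2 h; after 24 h at 37 °C, Amplite reagent was dispensed and luminescence recorded 10 min later.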
Potency means the concentration at half of the fitted maximal effect.

Row | Structure (SMILES) | Potency
1 | Cc1cc(C)nc(NC(=O)/C=C/c2ccc(Cl)cc2)n1 | inactive
2 | CCCn1c(NC(=O)C23CC4CC(CC(O)(C4)C2)C3)nc2ccccc21 | inactive
3 | CCCc1cc(C(=O)Nc2ccc(Cl)cn2)cs1 | 0.501 µM (active)
4 | CCc1nc(SCC(=O)NNC(=O)c2ccc(C)cc2)c2ccccc2n1 | inactive
5 | C=CCN1C(=O)c2ccc(C(=O)N3CCC(C(=O)OCC)CC3)cc2C1=O | inactive
6 | CC(C)Nc1nnc(SCC(=O)c2c[nH]c3ccccc23)s1 | inactive
7 | O=C(CSc1nnc(Nc2ccccc2)s1)Nc1cccnc1Cl | inactive
8 | C=CCn1c(SCC(=O)NC(=O)Cc2ccccc2)nc2ccccc2c1=O | inactive
9 | CS(=O)(=O)n1nc(-c2ccccc2)nc1NCc1ccco1 | inactive
10 | Oc1ccc(N=Cc2sc3ccccc3c2Cl)cc1 | inactive
11 | COc1ccc(-c2nc(SCC(=O)N3CCCC3)n[nH]2)cc1 | inactive
12 | S=C(c1ccc(-c2ccccc2)o1)N1CCCCC1 | 2.24 µM (active)
13 | O=C(NNC(=S)Nc1ccc(Br)cc1Cl)c1ccco1 | 3.55 µM (active)
14 | NC(=O)COC(=O)c1sc2cc(F)ccc2c1Cl | inactive
15 | O=C(Cn1cnc2c(cnn2-c2ccccc2)c1=O)NCc1ccccc1 | inactive
16 | CCS(=O)(=O)Nc1ccc(C(=O)NCCSc2ccccc2)cc1 | inactive
17 | O=C(Nc1ccccc1)c1ccc2c(c1)OCCCO2 | 0.501 µM (active)
18 | COc1ccc(C2/C(=C(/O)c3ccccc3)C(=O)C(=O)N2C)c(OC)c1 (configuration not stated) | inactive
19 | O=C(NCCCN1CCOCC1)c1cc(-c2cccc(O)c2)on1 | inactive
20 | COC(=O)c1cc(NC(=O)C2C3C=CC(C3)C2C(=O)O)cc(C(=O)OC)c1 (configuration not stated) | inactive
21 | c1ccc(CCc2nc(-c3ccncc3)no2)cc1 | inactive
22 | O=C(NNC(=O)c1cccc(S(=O)(=O)Nc2ccc(Cl)cc2)c1)c1ccc(=O)[nH]c1 | inactive
23 | COc1ccc(S(=O)(=O)N2CCOCC2)cc1C(=O)Nc1nc2ccccc2s1 | inactive

Row | Structure (SMILES) | Potency
24 | Clc1ccc(-c2cc(-c3ccccn3)on2)c(Cl)c1 | 0.1 µM (active)
25 | COc1ccccc1N1CCN(C(=O)C2Cc3ccccc3CN2C(=O)c2ccco2)CC1 (configuration not stated) | inactive
26 | CCN(C(=O)COC(=O)CCOc1cccc(C)c1)c1c(N)n(Cc2ccccc2)c(=O)[nH]c1=O | inactive
27 | Cc1cc(C(=O)OCC(=O)Nc2nnc(C(C)C)s2)c2ccccc2n1 | inactive
28 | O=C(N/N=C/c1cccc(OCc2ccccc2)c1)c1ccc(Br)o1 | inactive
29 | O=C(CN1CCc2cc3c(cc2C1)OCCCO3)Nc1ccccc1 | inactive
30 | CC(=O)Nc1cccc(-c2nc3ccccc3s2)c1C | inactive
31 | Cc1nc(C)c(C(=O)Nc2ccc(C)c(F)c2)o1 | inactive
32 | O=C(/C=C/c1ccco1)Nc1ccc(Oc2ccccc2)cc1 | 3.98 µM (active)
33 | CCCn1c(N)c(N(CCOC)C(=O)C2CCCC2)c(=O)[nH]c1=O | inactive
34 | COc1cc(OC)cc(-c2nc(=S)n3ccsc3n2)c1 | inactive
35 | O=C(CN1CCN(S(=O)(=O)c2cccc(Cl)c2)CC1)N1CCCCC1 | inactive
36 | COc1ccc(Oc2c(Cl)cnn(-c3ccccc3)c2=O)cc1 | inactive
37 | C=CCNc1cnn(-c2ccc(C)cc2)c(=O)c1Cl | 2.82 µM (active)
38 | C/C(=N\NC(=O)c1ccc(NS(=O)(=O)c2cccs2)cc1)c1ccc2ccccc2c1 | inactive
39 | Cc1ccc(Nc2nc(-c3ccc(O)cc3O)cs2)nc1 | 2 µM (active)
40 | CCn1c(NC(=O)c2nn(C)cc2Br)nc2ccccc21 | inactive
41 | O=C(Nc1ccccc1N1CCOCC1)c1csc2c1CCCC2 | inactive
42 | CC1CCN(C(=O)COC(=O)c2cc(=O)[nH]c3ccccc23)CC1 | 3.55 µM (active)
43 | COc1cccc(NC(=O)c2ccc(Cn3cc([N+](=O)[O-])cn3)o2)c1 | inactive
44 | CN(c1ccccc1)S(=O)(=O)c1cccc(NC(=O)Cc2ccc(Cl)cc2)c1 | inactive
45 | Cc1c2cnn(CC(=O)NCCCN3CC(C)CC(C)C3)c(=O)c2c(C)n1Cc1ccc(Cl)cc1 (configuration not stated) | inactive
46 | Cc1ccn2cc(C(=O)NC3CCN(Cc4ccccc4)CC3)nc2c1 | inactive

Row | Structure (SMILES) | Potency
47 | CN(Cc1nc2ccccc2s1)C(=O)c1ccc(F)cc1 | inactive
48 | Nc1ccc(N=Nc2ccccc2Cl)c(N)n1 | 3.16 µM (active)
49 | O=S(=O)(c1ccc(SCc2ccc(Br)cc2)nc1)N1CCOCC1 | inactive
50 | COc1ccc(NC(=O)CC2COc3ccccc3O2)c(OC)c1 (configuration not stated) | inactive
51 | O=C(Nc1ccc(Cl)cc1)Nc1nnc(/C=C/c2ccccc2)s1 | inactive
52 | NS(=O)(=O)c1ccc(CNC(=O)c2cccc(S(=O)(=O)N3CCc4ccccc43)c2)cc1 | inactive
53 | Cc1ccc(Nc2nc(N)nc(CSc3nnc(C)s3)n2)cc1 | 2.51 µM (active)
54 | Cc1ccc(C)c(NC(=O)COC(=O)CSc2ccccc2)c1 | inactive
55 | Cc1ccc(NC(=O)CCC(=O)N2CCC(c3ccccc3)=N2)cc1S(=O)(=O)N1CCCCC1 | inactive
56 | O=C(O)c1ccc(N/N=C/c2cn(-c3ccccc3)nc2-c2cccs2)cc1 | 1.26 µM (active)
57 | Cc1[nH][nH]c(=O)c1N=Nc1ccccc1 | inactive
58 | N#Cc1ccc(CN2CCN(CC(=O)Nc3ccccc3C(=O)NC3CC3)CC2)cc1 | inactive
59 | Cc1ccc(SCCC(=O)NCc2ccccn2)cc1 | inactive
60 | CCC(=O)c1ccc(OCC(=O)N(CC)CC2COc3ccccc3O2)cc1 (configuration not stated) | inactive
61 | NC(=O)c1ccsc1NC(=O)COC(=O)COc1ccc(C=O)cc1 | inactive
62 | O=C(O[C@H]1[C@H](Cc2ccccc2)NS(=O)(=O)[C@H]2C[C@@H]3C=C[C@]12O3)c1ccc([N+](=O)[O-])cc1 | inactive
63 | Cc1cccc(NC(=O)CN2CCN(C(=O)C3CCN(C(=O)/C=C/c4ccccc4)CC3)CC2)c1C | inactive
64 | Cc1ccnc(NC(=O)c2ccco2)n1 | inactive
65 | NC(=O)NCCCC(=O)O | inactive
66 | CC(OC(=O)/C=C/c1ccccc1)C(=O)NC1CCCCC1C (configuration not stated) | inactive
67 | COc1ccc(/C=N/OCc2ccccc2C#N)c(OC)c1 | 3.98 µM (active)
68 | CCC(=O)c1ccc(OCC(=O)Nc2ccc(N3CCCCC3)cc2)cc1 | inactive
69 | Cc1cc(C)cc(NC(=O)C(c2ccccc2)N2CCN(CC(=O)N3CCCC3)CC2)c1 (configuration not stated) | inactive

Row | Structure (SMILES) | Potency
70 | O=C(Nc1ccc2c(c1)OCCO2)C1CCCC1 | inactive
71 | COc1ccc(CN2C(=O)C(C)S/C2=N/N=C/c2ccco2)cc1 (configuration not stated) | 3.16 µM (active)
72 | CCOc1ccc2nc(N(CCN(C)C)C(=O)c3ccc4ccccc4c3)sc2c1 | inactive
73 | C=CCn1c(=O)c(C(=O)Nc2ncccc2O)c(O)c2ccccc21 | inactive
74 | CCOC(=O)C1CCCN(C(=O)c2ccc(C)c(S(=O)(=O)N3CCCCC3)c2)C1 (configuration not stated) | inactive
75 | Nc1ncnc2c1c(I)cn2[C@@H]1C[C@H](N)[C@@H](O)[C@H]1O | inactive
76 | COc1ccc(S(=O)(=O)N(C)C)cc1NC(=O)CSc1ncccn1 | inactive
77 | CN(C)C1=NC[C@H](Cc2ccccc2)N1CCc1ccc(F)cc1 | inactive
78 | COC(=O)c1cc(OC)c(OC)cc1NC(=O)CSc1ccc(C)cc1 | inactive
79 | CCN(c1cccc(C)c1)S(=O)(=O)c1ccc(-c2coc(C)n2)cc1 | inactive
80 | CCCC(=O)Nc1nc2ccc(NC(=O)c3c(F)c(F)c(OC)c(F)c3F)cc2s1 | inactive
81 | Cc1ccccc1OCC(=O)Nc1ccc2c(c1)ncn2C | 6.31 µM (active)
82 | O=C(Nc1cccc(S(=O)(=O)N2CCCCC2)c1)c1ccc2c(c1)OCO2 | inactive
83 | CCN(CC(=O)Nc1c(F)cccc1F)C(=O)c1cnc(C)cn1 | inactive
84 | O=[N+]([O-])c1ccc(NC(=S)N2CCN(c3ccccn3)CC2)cc1 | inactive
85 | Cc1nn(Cc2ccccc2)c(C)c1CNC(=O)c1ccc(F)c(S(=O)(=O)N2CCOCC2)c1 | inactive
86 | Cc1csc2nc(COC(=O)c3cccc(N(C)C)c3)cc(=O)n12 | 1.41 µM (active)
87 | Cc1sc2ncnc(SCC(=O)Nc3ccc(CN4CCCC4)cc3)c2c1C | inactive
88 | CCN(C(=O)COC(=O)Cc1c(F)cccc1Cl)c1c(N)n(Cc2ccccc2)c(=O)[nH]c1=O | inactive
89 | CCOc1ccc(/C=N/Nc2nncc(-c3ccccc3)n2)cc1OC | inactive
90 | CCC(=O)Nc1ccc(-c2ccc(N3CCCCC3)nn2)cc1 | 2.24 µM (active)
91 | COc1ccccc1C(=O)NCC(=O)OCC(=O)Nc1nnc(-c2ccccc2)o1 | inactive
92 | C[C@@H]1NC(=O)[C@@]2(C)[C@@H](c3ccccc3)[C@H]3COc4ccccc4[C@@H]3N2C1=O | inactive

Row | Structure (SMILES) | Potency
93 | O=C(NNC(=O)c1cc2c(s1)CCCC2)c1ccccc1 | inactive
94 | O=C(COC(=O)c1ccncc1)c1ccccc1 | inactive
95 | O=S(=O)(NCCCCCCNS(=O)(=O)c1c(F)cccc1F)c1ccc2c(c1)OCCO2 | inactive
96 | Cc1cccc(C(=O)O)c1[N+](=O)[O-] | inactive
97 | Cc1ccc(OCCOc2cccc(/C=N/NC(N)=O)c2)cc1 | 2.82 µM (active)
98 | COc1cccc(CNC(=O)COC(=O)CN2C(=O)NC3(CCCCC3C)C2=O)c1 (configuration not stated) | inactive
99 | CCN(CC(=O)Nc1ccccc1C(=O)NC1CC1)Cc1cccs1 | inactive
100 | Clc1ccc(-c2csc(-c3ccncc3)n2)cc1 | inactive
101 | O=C(c1ccc(F)cc1)N1CCC(n2nnc3ccccc32)CC1 | 4.47 µM (active)
102 | N#Cc1ccc(C2N=C(c3ccccc3)NO2)cc1 (configuration not stated) | 1.26 µM (active)
103 | CC(=O)Cn1cnc2c(cnn2-c2ccccc2)c1=O | inactive
104 | Cc1nc(/N=C(\N)NC(=O)NC2CCCCC2)nc2ccccc12 | inactive
105 | CN(C)C(=O)c1ccc(NC(=O)COC(=O)c2cc3c(s2)CCCCC3)cc1 | inactive
106 | Brc1ccccc1C1N=C(c2ccccc2)NO1 (configuration not stated) | 3.98 µM (active)
107 | COc1cccc(C(=O)Nc2cc3c(cc2Br)OCCCO3)c1 | 2.82 µM (active)
108 | CC1CC1C(=O)OCC(=O)Nc1cccc(F)c1 (configuration not stated) | inactive
109 | CCOC(=O)C1CCN(S(=O)(=O)c2ccc3c(c2)N(C(C)=O)CCO3)CC1 | inactive
110 | Cc1ccc(CSc2ccc(S(=O)(=O)N3CCCCC3)cn2)cc1 | inactive
111 | CC(=O)c1ccc(OC(=O)N2CCOCC2)cc1 | inactive
112 | COc1ccc(-n2ncc3c(N4CCCc5ccccc54)ncnc32)cc1 | 0.501 µM (active)
